8 molecules from PubChem BioAssay (NCI) can be followed below.

Test systems include SK-MEL-2 melanoma; EKVX NSCLC; SN12C renal; UO-31 renal; TK-10 renal; CAKI-1 renal; A498 renal; CCRF-CEM leukemia; MOLT-4 leukemia; RPMI-8226 leukemia; OVCAR-8 ovarian; OVCAR-5 ovarian; OVCAR-4 ovarian; SK-OV-3 ovarian; IGROV1 ovarian; HS 578T breast; NCI/ADR-RES ovarian; OVCAR-3 ovarian; SR leukemia; ACHN renal.
Common to all, as to experiment: NCI-60 one-dose screen, 48 h (100 = growth as untreated, 0 = no growth, -100 = all killed)
What all share (conditions): 10 µM unless noted

The panel holds about 83,000 compounds, 20% with a hit somewhere; the sample as a whole holds those more often.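 Interpretation: 100, growth as untreated; towards 0, rising growth inhibition; 0, no net growth; 0 to -100, cell death. Compounds scoring below 10 were considered active.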 A number with no mark means an inactive call. The source made the active and inactive calls.

Take `COc1ccc(N=c2nc3sc4cc(Cl)ccc4n3c(N)c2C#N)cc1`: the growth in the assay with SK-MEL-2 melanoma is 58.6%; in the assay on EKVX NSCLC, 70.8%; with SN12C renal it was 98.4%; in the assay on UO-31 renal, 64.1%; with TK-10 renal, 118%; in the assay on CAKI-1 renal, 69.2%. For the same molecule, the growth in the assay on A498 renal is 100%; in the assay on CCRF-CEM leukemia, 89.2%; in the assay on MOLT-4 leukemia, 37.7%; in the assay on RPMI-8226 leukemia it was 101%; in the assay with OVCAR-8 ovarian it was 59.3%; with OVCAR-5 ovarian it was 107%. Moreover, the growth with OVCAR-4 ovarian is 55.6%; in the assay on SK-OV-3 ovarian, 59.4%; with IGROV1 ovarian, 80.4%; in the assay with HS 578T breast, 34.5%; in the assay on NCI/ADR-RES ovarian, 63.8%.

With `C=C1c2c(C)nn(-c3ccc(O)cc3)c2N(C)C23C[C@@H]1C1(C)c4c(C)nn(-c5ccc(O)cc5)c4N(C)C(C)(C[C@H]12)C3` (stereo not given in full), the growth was 44.3% in the assay on SK-MEL-2 melanoma; 26.1% with EKVX NSCLC; 30% with SN12C renal; 22.4% with UO-31 renal; 57.3% in the assay with TK-10 renal; 27.2% with CAKI-1 renal. Also, the growth is 34.8% in the assay on A498 renal; 4.13% (active) with CCRF-CEM leukemia; -1.11% (active) with RPMI-8226 leukemia; 27.8% with OVCAR-8 ovarian; 85.8% with OVCAR-5 ovarian; 32.2% in the assay on OVCAR-4 ovarian. In addition, the growth is 37.7% in the assay on SK-OV-3 ovarian; 63.2% in the assay on IGROV1 ovarian; 24.2% in the assay on OVCAR-3 ovarian; 52.4% in the assay with HS 578T breast; 47.4% in the assay on NCI/ADR-RES ovarian.

On to `Cc1cc(N(CCCNc2ccnc3cc(Cl)ccc23)Cc2ccccn2)nc(N2CCCC2)n1`, for which the growth is 99.8% in the assay on SK-MEL-2 melanoma; 76.3% with EKVX NSCLC; 64.4% in the assay with SN12C renal; 53.8% in the assay with UO-31 renal; 136% with TK-10 renal; 76.5% in the assay on CAKI-1 renal. For the same molecule, the growth with A498 renal was 95.1%; in the assay on CCRF-CEM leukemia, 53.9%; in the assay on RPMI-8226 leukemia, 48.9%; in the assay on OVCAR-8 ovarian it was 73.4%; in the assay on OVCAR-5 ovarian, 87.6%; in the assay with OVCAR-4 ovarian it was 63.1%. The growth in the assay with SK-OV-3 ovarian was 102%; in the assay with IGROV1 ovarian, 87.5%; in the assay on OVCAR-3 ovarian it was 88%; with HS 578T breast it was 88.9%; in the assay with NCI/ADR-RES ovarian it was 76.7%.

Turning to `Cc1ccc2c(n1)C(=O)C(Oc1ccc(F)cc1)=CC2=O`, the growth in the assay with SK-MEL-2 melanoma is 110%; in the assay on EKVX NSCLC, 103%; in the assay on SN12C renal, 100%; in the assay on UO-31 renal, 93.9%; in the assay on TK-10 renal, 101%; in the assay with CAKI-1 renal, 99.1%. Further, the growth with CCRF-CEM leukemia was 40.2%; in the assay on MOLT-4 leukemia, 66.2%; in the assay with SR leukemia it was 64.6%; with RPMI-8226 leukemia, 43.4%; in the assay with OVCAR-8 ovarian, 87%; in the assay on OVCAR-5 ovarian it was 111%. The growth with OVCAR-4 ovarian is 96.6%; with IGROV1 ovarian, 109%; in the assay with OVCAR-3 ovarian, 73.2%; in the assay on HS 578T breast, 105%; in the assay with NCI/ADR-RES ovarian it was 97.1%.

On to `COc1ccc(-c2nnc(-c3ccc4c(c3)nc(-c3ccccc3)n4C3CCCCC3)o2)cc1`, for which the growth was 57.9% in the assay with SK-MEL-2 melanoma; 73% in the assay with EKVX NSCLC; 65.4% in the assay with SN12C renal; 40.7% with UO-31 renal; 68.9% with TK-10 renal; 60.5% with ACHN renal. Also, the growth in the assay with A498 renal was 85.2%; in the assay with CCRF-CEM leukemia, 35.4%; in the assay on MOLT-4 leukemia it was 31.5%; in the assay with SR leukemia, 58.3%; with OVCAR-8 ovarian it was 30.8%; in the assay with OVCAR-5 ovarian it was 95.4%. The growth in the assay with OVCAR-4 ovarian was 51%; in the assay on SK-OV-3 ovarian, 84.2%; in the assay on IGROV1 ovarian, 89.4%; with OVCAR-3 ovarian, 43%; with HS 578T breast it was 103%; with NCI/ADR-RES ovarian, 40.1%.

As for `Cc1c(C(N)=O)sc2nc(C)n(/N=c3\scc(-c4ccccc4)n3Cc3ccccc3)c(=O)c12`, the growth with SK-MEL-2 melanoma is 10%; in the assay on EKVX NSCLC, -6.97% (active); in the assay with SN12C renal, 47.7%; with UO-31 renal, 4.13% (active); in the assay on TK-10 renal it was 2.89% (active); with CAKI-1 renal it was -40.6% (active). Moreover, the growth is 0.708% (active) in the assay on A498 renal; -12.2% (active) with CCRF-CEM leukemia; 12.1% in the assay on MOLT-4 leukemia; 12.8% in the assay on SR leukemia; -10.3% (active) with RPMI-8226 leukemia; 14.7% in the assay on OVCAR-8 ovarian. The growth in the assay on OVCAR-5 ovarian is 47.9%; in the assay on OVCAR-4 ovarian, 33.5%; in the assay on SK-OV-3 ovarian, 58.6%; with IGROV1 ovarian, 10.9%; with OVCAR-3 ovarian it was 4.32% (active); with HS 578T breast it was -14.6% (active). Also, in the assay on NCI/ADR-RES ovarian, the growth is 18.9%.

Consider `Nc1c(-c2nc3ccccc3c(=O)[nH]2)nnn1-c1ccc(Cl)cc1`, for which the growth in the assay on SK-MEL-2 melanoma is 96.3%; in the assay with EKVX NSCLC, 103%; with SN12C renal, 95.4%; in the assay on UO-31 renal, 48%; in the assay with TK-10 renal, 72.6%; in the assay with CAKI-1 renal it was 70.2%. For the same molecule, the growth is 57.4% in the assay on A498 renal; 90.2% with CCRF-CEM leukemia; 87.7% in the assay with MOLT-4 leukemia; 56.2% with SR leukemia; 90.6% with RPMI-8226 leukemia; 56.1% in the assay on OVCAR-8 ovarian. For the same molecule, the growth in the assay with OVCAR-5 ovarian was 97.8%; with OVCAR-4 ovarian, -4.08% (active); with SK-OV-3 ovarian, 68.5%; with OVCAR-3 ovarian, 89.2%; in the assay on HS 578T breast, 51.1%; in the assay on NCI/ADR-RES ovarian it was 56.4%.

As to `CN(C)CCOC(=O)Nc1ccc(Cl)cc1`, the growth in the assay on SK-MEL-2 melanoma is 79.4%; in the assay on EKVX NSCLC, 101%; in the assay on SN12C renal, 107%; in the assay on UO-31 renal it was 71.2%; with TK-10 renal, 95.1%; with A498 renal, 113%. Also, the growth in the assay on CCRF-CEM leukemia was 80.5%; in the assay on MOLT-4 leukemia it was 89.9%; with SR leukemia, 101%; in the assay on RPMI-8226 leukemia it was 94.3%; with OVCAR-8 ovarian it was 97.5%; in the assay on OVCAR-5 ovarian it was 109%. Besides, the growth was 117% in the assay with OVCAR-4 ovarian; 96.9% in the assay with SK-OV-3 ovarian; 106% in the assay on OVCAR-3 ovarian; 94.7% with HS 578T breast; 104% in the assay on NCI/ADR-RES ovarian.
